# HCV inhibitor = inhibitors of hepatitis C virus infection. 3.4% of 340,000 active. AID 651820. Potency, µM (highest dose often 41.8 µM), for the others: top-dose activity change, negative = inhibition, actives largely listed as inhibitors. Huh7.5.1 HCVcc-Cre infection, luciferase reporter, 44 h
#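 Antiviral activity was scored by luciferase reporter output from cells infected with HCVcc-Cre (~0.5 moi) in presence of compound, 44 h infection period, cells seeded 1,000/well 4 h prior.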
# AmpC no deterg = AmpC beta-lactamase inhibition without detergent. P00811. 0.52% of 330,000 active. Potency, µM (doses to about 57.1 µM), inactives show at the top dose activity change, negative = inhibition, most hits filed as inhibitors. AmpC nitrocefin hydrolysis, absorbance 480 nm, 0.0001% Triton. AID 485341;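 also: plate controls were no compound for no effect and no enzyme for full effect; nearly all actives have a fitted effect of over 20% in size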
# Target sequence (P00811 whole entry, looked up): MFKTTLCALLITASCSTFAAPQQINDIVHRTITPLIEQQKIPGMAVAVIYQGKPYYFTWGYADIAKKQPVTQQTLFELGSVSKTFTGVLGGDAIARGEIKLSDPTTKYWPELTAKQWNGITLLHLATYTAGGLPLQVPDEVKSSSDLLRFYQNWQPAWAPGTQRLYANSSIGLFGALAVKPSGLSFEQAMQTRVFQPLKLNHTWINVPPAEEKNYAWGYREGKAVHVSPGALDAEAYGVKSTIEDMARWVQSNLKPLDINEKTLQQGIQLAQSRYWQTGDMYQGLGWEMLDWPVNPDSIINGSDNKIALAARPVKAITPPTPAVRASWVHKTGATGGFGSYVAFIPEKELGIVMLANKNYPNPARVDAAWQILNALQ
#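 AmpC (5.3 nM in the dispensed reagent) in 20 mM phosphate pH 7.0 with 0.01% (detergent screen) or 0.0001% Triton X-100 was preincubated with compounds for 15 min at room temperature. Nitrocefin was then added from an 800 uM solution, and hydrolysis was followed at 480 nm.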
# AmpC detergent = AmpC beta-lactamase inhibition with detergent present; P00811; AmpC hydrolysis of nitrocefin, absorbance 480 nm, 0.01% Triton; Potency, µM (doses to about 114 µM), for inactives: top-dose activity change, negative = inhibition, most hits filed as inhibitors; 0.041% of 370,000 active; AID 485294;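 also: 0% = no-compound wells and -100% = no-enzyme wells; nearly all actives have a fitted effect of over 25% in size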
#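 20 mM phosphate pH 7.0 + 0.01% (detergent screen) or 0.0001% Triton X-100; 5.3 nM AmpC reagent; cpd preinc 15 min RT; nitrocefin (800 uM stock) to start; A480 q20 s × 4 min; Activity was normalised to no-enzyme and no-compound control wells.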
# AMA1-RON2 inh = inhibitors of Plasmodium falciparum AMA1-RON2 interaction; Potency, µM (doses to about 58.2 µM), for the others: at the top dose activity change, negative = inhibition, usual class: inhibitors; AlphaScreen AMA1-biotinylated RON2 peptide binding; AID 720542; 0.2% of 360,000 active;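 also: 0% = vehicle wells and -100% = peptide control; nearly all actives have a fitted effect of over 45% in size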
#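 AMA1 (3D7) with his tag at 25 nM final met compounds first, then biotinylated RON2 peptide at 25 nM; detection used donor plus acceptor beads, 10 µg/mL apiece, read by AlphaScreen after 30 min at room temperature.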
# Pf growth 48h = P. falciparum growth inhibition at 48 hours (one generation) | Potency, µM (highest dose often 28.7 µM), inactives show at the top dose activity change, negative = inhibition, most hits filed as inhibitors | P. falciparum luciferase growth in erythrocytes, 48 h | 5.9% of 310,000 active
#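 Cell-based growth assay: transgenic P. falciparum expressing firefly luciferase, cultured in red cells within RPMI 1640 containing 0.5% w/v Albumax, 24 mM bicarbonate and gentamycin. A drop in luciferase activity indicates inhibition.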
# Pf growth 96h = P. falciparum growth inhibition at 96 hours | P. falciparum luciferase reporter growth, 96 h | Potency, µM (doses to about 28.7 µM), inactives show top-dose activity change, negative = inhibition, usual class: inhibitors | 6.9% of 320,000 active
#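 96 h incubation, 37 C, 5% CO2, of luciferase-reporter P. falciparum-infected RBCs (2% hematocrit, 0.05% parasitemia final) with test compounds; endpoint luminescence.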
# * = called active by the depositor; ? = inconclusive; / = no result given; [ ] = dose if it differs, or a comment. Sampled rows, rich in hits. Any-hit rate of the full collection: about 11%. Calls follow the shape of the dose curve; as a rule, active = well fitted curve in the direction sought with a large enough effect; inconclusive = small, poorly fitted or top-dose-only effect, or another doubt; inactive = no such curve, though single readings can be large; an effect the other way counts as inactive or inconclusive. Unless noted, % is scaled to controls: 0 for no effect and ±100 for the full control effect; potency is read from the fitted curve at half-maximal effect.
SMILES,HCV inhibitor,AmpC no deterg,AmpC detergent,AMA1-RON2 inh,Pf growth 48h,Pf growth 96h
CCOC(=O)c1c(C)nc2sc3c(c2c1-c1ccc(OC)cc1)NC(c1ccccc1)NC3=O (stereo unspecified),?,22.2%,-8.6%,7.3%,13.1µM*,4.15µM*
CCN(c1ccccc1)S(=O)(=O)c1cccc(C(=O)NCC(c2ccc(F)cc2)N2CCOCC2)c1 (stereo unspecified),?,/,/,5.8%,/,/
Clc1ccc(C(c2ccccc2Cl)C(Cl)Cl)cc1 (stereo unspecified),?,-53.7%,-10.4%,26.9%,10.4µM*,?
CCCCC(CC)C(=O)Nc1cc(C(=O)NCc2ccc(C)cc2)ccc1N1CCC2(CC1)CC(c1ccccc1)=NO2 (stereo unspecified),-7.6%,-33.4%,?,3.5%,3.29µM*,2.08µM*
O=c1[nH]c(C2CCN(S(=O)(=O)/C=C/c3ccccc3)CC2)nc2c1nnn2Cc1ccccc1,2.4%,-16.9%,-4.7%,-26.0%,4.65µM*,-69.3%
Cc1ccc(NS(=O)(=O)c2ccc(-c3cc(C)no3)cc2)c(Br)c1,/,/,12.1%,/,/,/
Cc1cc(NC(=O)c2cc(S(=O)(=O)N3CCCCC3)ccc2C)no1,7.1%,-34.9%,/,0.0%,/,/
C=CC[C@]12CCc3ccccc3C1N(c1ccc(C(=O)OCC)cc1)C2=O (stereo partly specified),?,-13.5%,-4.8%,8.0%,13.1µM*,?
COc1cccc(NC(=O)N2CCN(c3nc(-c4cccc(OC)c4)cs3)CC2)c1,11.2µM*,-40.6%,-3.2%,-18.5%,?,?
COc1cc(C(=O)c2nccc3cc(OC)c(OC)cc23)c([N+](=O)[O-])cc1OC,?,129.4%,-13.2%,-21.4%,?,?
Cc1cc(-c2ccccc2)n2ncc(-c3ccccc3)c2n1,?,-15.3%,-11.9%,9.7%[11.6 µM],161.4%,-1.2%
O=C(NCC(c1ccc(F)cc1)N1CCOCC1)c1ccc(-c2ccccc2)cc1 (stereo unspecified),-14.4%,-4.8%,/,-2.7%,/,/
CCOc1ccc2oc(C(=O)OCC(=O)N3C(C)CCCC3C)c(C)c2c1 (stereo unspecified),12.6µM*,92.7%,4.5%,-0.6%,?,?
O=C(c1ccco1)N1CCCC(c2nc3c(nnn3Cc3cccc(Cl)c3)c(=O)[nH]2)C1 (stereo unspecified),-12.1%,17.1%,3.9%,5.4%,?,52.5%
CCCCN1C(=O)c2[nH]nc(-c3ccccc3O)c2C1c1ccc(C(C)(C)C)cc1 (stereo unspecified),/,/,15.5%,/,/,/
CCc1ccccc1N1C(=O)N(CC(=O)c2ccc(Cl)cc2)c2ccccc2S1(=O)=O,/,/,10.5%,/,/,/
COc1cccc(C2C(C#N)=C(N)OC3=C2C(=O)CC(c2ccco2)C3)c1OCc1ccc(F)cc1 (stereo unspecified),?,-35.1%,-0.4%,-14.8%,6.57µM*,64.6%
COc1cc2c(cc1NC(=O)COC(=O)Cn1cnc3ccccc31)oc1ccccc12,2.24µM*,109.8%,-0.1%,-3.3%,62.9%,-1.7%
O=C(O)c1cc(NS(=O)(=O)c2cccc3nsnc23)cc(C(=O)O)c1,13.4%,-3.9%,1.2%,-14.0%,-4.2%[0.00184 µM],7.38µM*
CN(c1ccc(C(=O)N/N=C/c2cccc([N+](=O)[O-])c2)cc1)S(=O)(=O)c1ccccc1,12.6µM*,-43.3%,-2.2%,6.5%,6.57µM*,?
COc1ccc(CCN2C(=S)N(c3ccccc3)C(=O)C2CC(=O)O)cc1OC (stereo unspecified),3.9%,-15.8%,-12.3%,-19.9%,-18.2%,2.2%
Cc1sc2ncn(CC(=O)N3CCN(c4ccc(Cl)cc4)CC3)c(=O)c2c1S(=O)(=O)N1CCN(c2ncccn2)CC1,/,/,9.1%,/,/,/
Cc1cc(C(=O)NC2CCCc3c2cnn3-c2ccc(C)c(C)c2)nc(C)n1 (stereo unspecified),-28.1%,171.5%,1.9%,4.4%,?,54.4%
